The supplement of paper PMC10849652
Of roughly 8,800 targets only a part is listed; those with a hit were picked by preference. About 0.5% of all pairs of compound and target were hits.

What was measured:
Experiment in all cases: log2 fold change, soluble protein after heating vs DMSO (PISA); higher = thermal stabilisation; K562 lysate, 10 uM; active = over 0.2 and 3.5 SD of the protein, either way, in both replicates (recomputed)
[1] = compound: Cc1nc(Nc2ncc(C(=O)Nc3c(C)cccc3Cl)s2)cc(N2CCN(CCO)CC2)n1 [dasatinib]
Method in brief: (§1)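 Thermal stability, expressed as log-two fold change relative to solvent controls, is given from duplicates. Crude K562 extract in PBS pH 7.4 with 1 mM MgCl2, at 1 mg/mL protein, was treated with 10 μM compound for 30 min and heated in aliquots for 3 min across 48°C-58°C. After pooling, adjustment to 0.5% NP-40 at 4°C and centrifugation at 21,000xg for 90 min, supernatant protein was measured by TMTpro 16plex LC-MS/MS with channel sums equalised.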

[2] = compound: Cn1cc(-c2ccc3c(c2)CCN3C(=O)Cc2cccc(C(F)(F)F)c2)c2c(N)ncnc21
Method in brief: as §1

[3] = compound: Cn1cc(CNCC2CCN(c3ncc(C(=O)NO)cn3)CC2)c2ccccc21 [quisinostat]
Method in brief: as §1

[4] = compound: NC(=O)Nc1cc(-c2cccc(F)c2)sc1C(=O)N[C@H]1CCCNC1
Method in brief: as §1

[5] = compound: NC(=O)c1cnc(N[C@@H]2CCCC[C@@H]2N)nc1Nc1cccc(-n2nccn2)c1
Method in brief: as §1

[6] = compound: NC1(c2ccc(-c3nc4ccn5c(=O)[nH]nc5c4cc3-c3ccccc3)cc2)CCC1
Method in brief: as §1

[7] = compound: Cc1cn(-c2cc(NC(=O)c3ccc(C)c(Nc4nccc(-c5cccnc5)n4)c3)cc(C(F)(F)F)c2)cn1 [nilotinib]
Method in brief: as §1

[8] = compound: Cc1nc(Nc2n[nH]c3c2CN(C(=O)N[C@H](CN(C)C)c2ccccc2)C3(C)C)c2sccc2n1
Method in brief: as §1

[9] = compound: Cc1ncc(-c2ccnc(Nc3ccc(S(C)(=O)=O)cc3)n2)n1C(C)C
Method in brief: as §1

[10] = compound: Cn1cncc1[C@@](N)(c1ccc(Cl)cc1)c1ccc2c(c1)c(-c1cccc(Cl)c1)cc(=O)n2C [tipifarnib]
Method in brief: as §1

Measured: log2 fold change

PFKFB4 (UniProt Q16877)
Sequence of UniProt Q16877 (Q16877 whole entry, looked up): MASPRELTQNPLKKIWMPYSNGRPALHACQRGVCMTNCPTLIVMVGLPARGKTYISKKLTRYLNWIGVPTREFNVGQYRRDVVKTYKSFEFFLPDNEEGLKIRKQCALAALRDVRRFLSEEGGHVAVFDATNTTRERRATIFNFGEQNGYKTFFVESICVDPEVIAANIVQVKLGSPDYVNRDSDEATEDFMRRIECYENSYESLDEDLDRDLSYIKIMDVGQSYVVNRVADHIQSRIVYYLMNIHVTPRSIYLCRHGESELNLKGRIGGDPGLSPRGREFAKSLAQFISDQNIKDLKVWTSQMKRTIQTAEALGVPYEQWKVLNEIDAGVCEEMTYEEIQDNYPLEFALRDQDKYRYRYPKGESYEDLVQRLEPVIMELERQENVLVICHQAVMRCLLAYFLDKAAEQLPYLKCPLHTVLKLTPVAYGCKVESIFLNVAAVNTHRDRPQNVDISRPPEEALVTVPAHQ
inactive: [1] 0.009 | [2] -0.045 | [3] 0.059 | [4] -0.024 | [5] 0.015 | [6] 0.013

PDIA4, A0A499FI48
inactive: [1] -0.004 | [2] 0.044 | [3] -0.02 | [4] 0.164

PRKD3 (UniProt O94806)
Sequence of UniProt O94806 (O94806 whole entry, looked up): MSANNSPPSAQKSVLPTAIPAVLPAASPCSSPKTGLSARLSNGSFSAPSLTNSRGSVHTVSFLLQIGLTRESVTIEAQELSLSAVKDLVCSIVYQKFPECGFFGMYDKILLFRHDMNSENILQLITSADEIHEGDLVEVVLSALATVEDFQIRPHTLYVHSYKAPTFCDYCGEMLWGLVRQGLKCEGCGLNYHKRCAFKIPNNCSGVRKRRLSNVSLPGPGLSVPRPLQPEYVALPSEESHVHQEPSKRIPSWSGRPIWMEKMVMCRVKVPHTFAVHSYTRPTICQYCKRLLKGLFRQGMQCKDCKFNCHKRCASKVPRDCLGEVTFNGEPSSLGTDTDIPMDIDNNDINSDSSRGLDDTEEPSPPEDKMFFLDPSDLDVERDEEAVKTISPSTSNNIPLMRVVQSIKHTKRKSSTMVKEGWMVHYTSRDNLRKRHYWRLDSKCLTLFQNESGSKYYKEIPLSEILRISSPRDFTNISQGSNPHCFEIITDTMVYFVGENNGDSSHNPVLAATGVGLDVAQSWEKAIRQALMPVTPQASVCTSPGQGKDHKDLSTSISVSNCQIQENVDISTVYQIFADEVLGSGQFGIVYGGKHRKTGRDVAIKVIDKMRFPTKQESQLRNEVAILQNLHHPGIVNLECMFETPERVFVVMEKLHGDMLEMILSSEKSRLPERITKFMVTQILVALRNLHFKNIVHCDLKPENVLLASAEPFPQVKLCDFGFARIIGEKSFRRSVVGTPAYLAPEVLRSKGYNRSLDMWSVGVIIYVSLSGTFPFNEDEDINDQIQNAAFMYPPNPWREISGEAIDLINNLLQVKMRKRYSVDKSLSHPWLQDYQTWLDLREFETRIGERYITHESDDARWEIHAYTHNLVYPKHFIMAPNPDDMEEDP
inactive: [7] 0.054 | [8] -0.086 | [9] -0.03 | [3] -0.014 | [10] 0.087 | [4] -0.174 | [5] 0.001 | [6] 0.054
